Molecules are shown by their SMILES. Over roughly 110,000 compounds, “z-score” has its median near -0.1; the highest 2% begin near 2. Many of the other results were omitted from the sample, so the highest values are more common in it than they were. Active and inactive are the calls of the source.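 How the source made its calls: active means z-score in the third read window above 3 or below -3; inactive means the rest.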

For the assay, the target named is Metabotropic glutamate receptor 8 (Rattus norvegicus) (UniProt P70579). The experiment in a line: rat mGluR8 modulators via GIRK flux, primary screen, cell-based, thallium flux, HTS (AID 488969). As to conditions: HEK293 rat mGluR8, GIRK (G protein-gated inwardly rectifying potassium channel) thallium flux, FluoZin2; at 10 µM; stronger effect = higher value; submaximal glutamate (EC20) added with thallium.
Metabotropic glutamate receptor 8 (Rattus norvegicus), sequence (P70579 whole entry, looked up): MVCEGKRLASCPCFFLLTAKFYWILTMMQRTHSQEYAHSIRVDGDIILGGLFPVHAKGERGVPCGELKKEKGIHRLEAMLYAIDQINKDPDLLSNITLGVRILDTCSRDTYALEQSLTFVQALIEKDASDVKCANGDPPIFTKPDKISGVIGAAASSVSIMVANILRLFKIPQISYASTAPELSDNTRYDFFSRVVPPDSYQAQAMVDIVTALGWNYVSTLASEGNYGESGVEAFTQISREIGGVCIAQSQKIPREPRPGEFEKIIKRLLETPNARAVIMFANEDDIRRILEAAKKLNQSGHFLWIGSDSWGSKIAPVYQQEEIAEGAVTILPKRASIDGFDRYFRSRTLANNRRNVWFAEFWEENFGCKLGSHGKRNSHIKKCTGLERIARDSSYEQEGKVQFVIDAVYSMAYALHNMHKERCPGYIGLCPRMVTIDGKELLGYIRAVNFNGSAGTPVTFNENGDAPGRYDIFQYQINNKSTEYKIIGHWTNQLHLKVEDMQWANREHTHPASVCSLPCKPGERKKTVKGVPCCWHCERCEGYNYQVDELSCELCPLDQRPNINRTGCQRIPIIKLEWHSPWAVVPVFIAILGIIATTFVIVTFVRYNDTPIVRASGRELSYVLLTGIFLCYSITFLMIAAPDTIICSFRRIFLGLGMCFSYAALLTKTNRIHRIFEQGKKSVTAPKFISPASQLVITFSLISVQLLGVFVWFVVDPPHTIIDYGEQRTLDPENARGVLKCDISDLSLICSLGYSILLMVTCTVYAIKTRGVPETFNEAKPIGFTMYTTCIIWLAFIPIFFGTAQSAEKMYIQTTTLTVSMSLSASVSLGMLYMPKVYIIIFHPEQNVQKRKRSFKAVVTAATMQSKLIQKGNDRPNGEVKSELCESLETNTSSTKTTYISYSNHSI
`CCC(=O)N1CCN(c2ccccc2NC(=O)COc2cc(C)ccc2C(C)C)CC1` gave a z-score of 0.696.
For the compound `CC(C)(C)c1csc(NC(=O)c2ccc3nccnc3c2)n1`, the z-score was 5.29 (active).
In turn, `Cc1cc(C)c(OCCCCCNCCO)c(C)c1` showed a z-score of 1.43.
Next, `COC(=O)c1ccc(COC(=O)c2ccc(CS(=O)(=O)c3ccc(C)cc3)cc2)cc1`: -0.331; `Cc1ccnc(NC(=S)NC(=O)/C=C/c2ccco2)c1`: 3.2 (active).
In turn, `CCNC(=S)NNC(=O)c1csc2c1CCC(C)C2` (stereo not given) gave a z-score of 0.0328.
Next, `NC(=O)c1cccnc1Nc1ccccc1Cl`: -0.423; `CCOC(=O)Cc1csc(NC(=O)c2ccc(OC)c(OC)c2)n1`: 0.0105; `COCCNC(=O)CS(=O)Cc1nc(-c2ccc(Cl)cc2)oc1C` (stereo not given): 0.00619.
Turning to `COc1cccc(-c2nc(CS(=O)CC(=O)O)c(C)o2)c1` (stereo not given), the z-score was 0.0172.
Next, `C=C(C)CSc1nnc(CCNC(=O)OC(C)(C)C)o1`: 2.19; `COc1ccccc1CC(=O)Nc1ccc(-c2noc(COc3ccc(Cl)c(C)c3)n2)cc1`: -0.166; `O=C(CCC(=O)c1cccs1)Nc1ccc(F)c(F)c1F`: 0.32.
Consider `CCCCCCCCCCn1c2c(c(=N)c3c1CCC3)CCC2`, for which the z-score is 0.554.
Consider `CC(C)OC(=O)c1c2nc3ccccc3nc2n2c1[nH]c(=O)c1ccccc12`, for which the z-score is 16.9 (active).
For `COc1cc(/C=N/NC(=O)COc2c(C)cc([N+](=O)[O-])cc2C)ccc1OC(=O)c1ccccc1` the value was -0.81.
For `CCOC(=O)c1cc(NC(=O)c2cc(C)on2)cc(C(=O)OCC)c1` the value was -0.369; for `CCCCCOc1ccc(Br)cc1/C(C)=N/NC1=NCCN1`, 1.05.
With `Cc1ccc(-c2noc(CCC(=O)NCC3CCN(Cc4cccc(C)c4)CC3)n2)cc1`, the z-score came out at 2.64.
Compound `S=C(Nc1ccccc1)c1nc2ccccc2s1` registered a z-score of 2.64.
The compound `S=c1nn[nH]n1C12CC3CC(CC(C3)C1)C2` returned a z-score of 2.46.
For `COc1ccc(CNC(=O)CSCc2cccc(Cl)c2)cc1` the value was -0.235; for `O=C(Nc1ccccc1-c1nc2ccccc2s1)c1ccco1`, -0.0204; for `CC(C)OC(=O)CSc1nc2ncccc2[nH]1`, -0.0946.
The compound `COC(=O)c1ccccc1NC(=S)NC(=O)c1ccccc1C` displayed a z-score of 1.1.
For `Cc1ccc(-c2n[nH]c(=S)n2/N=C/c2cccn2C)cc1` the value was 1.02; for `COC(=O)c1cnn2c(C(F)(F)F)cc(-c3ccccc3)nc12`, -0.00832.
`CC12CN(C(=O)c3ccccc3)C3(C#N)CC1CCC23C` (stereo not given) came in with a z-score of 0.729.
For `Cn1cccc1C1Nc2ccccc2NC2=C1C(=O)CC(C)(C)C2` (stereo not given) the value was -0.491; for `CN(C)/C=C1/N=C(c2ccccc2)OC1=O`, -0.23.
`Cc1cccc(NC2=NC(=S)N(c3ccc(C(=O)O)cc3)C23CCCCC3)c1` registered a z-score of -0.194.
For `C/C(=N\NC(=O)Nc1ccccc1)c1ccc2ccccc2c1` the value was -0.112.
For the compound `COc1cc(/C=N/NC(=O)COc2ccc(Cl)cc2)ccc1OS(=O)(=O)c1ccc(C)cc1`, the z-score turned out to be -0.0849.
`CCc1ccc(N/C(SC)=C(/C#N)C(N)=O)cc1`: the z-score was 0.119.
The compound `COc1c2occc2c(OC)c2c(=O)cc(C(F)(F)F)oc12` came in with a z-score of 2.92.
For `CN(C)C(CNS(=O)(=O)c1ccc(Cl)cc1)c1cccnc1` (stereo not given) the value was -0.0299.
Compound `O=[N+]([O-])c1ccc(O)c(/C=N/n2cnc3ccccc32)c1` gave a z-score of -0.812.
For `CC(CNCC1CCCO1)COc1cccc2ccccc12` (stereo not given), the z-score is 0.285.
Compound `COc1ccc(C(=O)NC2CCCCCC2)cc1S(=O)(=O)N1CCCc2ccccc21` came in with a z-score of -0.00531.
For `O=C(c1ccco1)N1CCCC(c2ccccc2)C1` (stereo not given) the value was -0.388; for `Cn1c(SCC(=O)NC(C)(C)C)nc(O)cc1=O`, -0.0162.
For the compound `CC(=O)NNc1nc(-c2ccc(NC(C)=O)cc2)cs1`, the z-score turned out to be -0.0151.
Next, `CC(C)(C)NC(=O)CSc1nccn1Cc1ccccc1`: 0.488.
`c1ccc(CN2C3=NCCCN3c3ccccc32)cc1` registered a z-score of 2.93.
For `C1=C(CCNc2nnnn2-c2ccccc2)CCCC1` the value was -0.26.
`O=C(NC(=S)Nc1ccc(Br)cn1)c1cncc(Br)c1`: the z-score is 0.371.
As to `Cc1ccc(NC(=O)c2ccc(C(C)(C)C)cc2)cc1[N+](=O)[O-]`, the z-score was found to be 2.5.
Next, `C/C=C/c1ccc(OCCOCCOc2cccc3cccnc23)c(OC)c1`: -0.356; `COc1ccccc1C(=O)Nn1cnc2ccccc2c1=O`: 0.366.
`CS(=O)(=O)NCC(c1cccnc1)N1CCN(c2ccc(F)cc2)CC1` (stereo not given): the z-score came out at -0.636.
In the case of `O=C1C2C3C=CC(CC3)C2C(=O)N1/N=C/c1ccccc1O` (stereo not given), the z-score is -0.187.
Next, `CCOCCCNC(=O)C(NC(=O)CC1NC(=O)NC1=O)c1ccc(Cl)cc1` (stereo not given): -0.134; `O=C1CC(c2ccccc2)=Nc2ccccc2N1`: -0.0288; `COc1ccc2oc(C(=O)C3CC3)c(N)c2c1`: 1.19.
Take `Cc1ccccc1Nc1nc(N)nc(CSc2nc3ccccc3c(=O)n2C)n1`: the z-score was determined as 0.919.
For `COc1cccc(NC(=S)N/N=C2/CCCCc3ccccc32)c1` the value was 8.28 (active); for `COc1cccc(CNn2cnnc2)c1OCc1ccc(F)cc1`, -0.661; for `Cc1ccc(N=Nc2c(C)[nH][nH]c2=O)c(C)c1`, 0.772.
`Cc1ccc2c(c1)C(=O)CCN2` showed a z-score of 0.498.
For `CC(=O)NC12CC3CC(CC(CC(=O)O)(C3)C1)C2`, the z-score is 0.634.
With `CCOc1ccccc1-c1nc(-c2ccncc2)no1`, the z-score is 0.0712.
Next, `COc1ccc(-c2noc(-c3ccccc3C(=O)Nc3cccnc3)n2)cc1OC`: 0.205; `Cc1onc(-c2ccccc2)c1C(=O)NNC(=S)NC(=O)c1ccc(Cl)cc1Cl`: 0.272; `O=C(CSc1nc2c(c(C(F)(F)F)n1)CCc1ccccc1-2)NCc1ccc(F)cc1`: 0.759.
With `Fc1ccc2nc(Nc3nc4c(F)cccc4s3)sc2c1`, the z-score was 4.98 (active).
The compound `C/C(=N\OC(=O)c1ccc(Cl)cc1)c1nccs1` showed a z-score of -0.0963.
Next, `Cc1ccc(-c2nc3ccccc3o2)cc1NC(=S)NC(=O)c1cc2ccccc2o1`: 2.35.
`CCc1ccc(/C=C/C(=O)c2cc(Br)ccc(=O)c2O)cc1` registered a z-score of 2.17.
For `C=CCNC(=O)c1ccc(-c2nc(-c3ccc(Cl)c(Cl)c3)cs2)cc1` the value was -0.148; for `Clc1ccc(-c2n[nH]c3c2CCC3)c(Cl)c1`, 0.0993; for `CC1CCCCN1C(=O)NC12CC3CC(CC(C3)C1)C2` (stereo not given), -0.518.
With `Cc1ccc(-c2cc(C(=O)Nc3ccccc3C)c3ccccc3n2)o1`, the z-score was found to be 0.279.
Next, `Cn1ncc(C#N)c1NC(=O)c1cc(-c2ccccc2Cl)on1`: 0.559; `CCNC(=S)NNC(=O)c1csc(CC)c1`: -0.163.
In the case of `COc1ccc(CNC(=O)CSCc2ccccc2Cl)cc1`, the z-score is 4.96 (active).
For `COCCN(C(=O)Cc1cccs1)C(C(=O)NCc1ccc(OC)cc1)c1ccccc1` (stereo not given), the z-score is 3.95 (active).
For `Cc1ccc(S(=O)(=O)NC(CC(=O)N2CCc3ccccc32)c2ccco2)cc1` (stereo not given) the value was -0.465; for `CCOP(=O)(OCC)C(Nc1ccccn1)c1ccc(F)cc1` (stereo not given), -0.18; for `CCC1CCCCN1Cc1ccc(OC)c(C)c1C` (stereo not given), 0.363.
`CC(C)COC(=O)C(C#N)c1nc2ccccc2nc1N1CCN(Cc2ccccc2)CC1` (stereo not given) gave a z-score of -0.213.
For `CCOC(=O)C1C(=O)OC2(CCCCC2)C1C(=O)OCC` (stereo not given) the value was 0.124; for `CC(Oc1cccc(Cl)c1)C(=O)Nc1ccc([N+](=O)[O-])cn1` (stereo not given), -0.576; for `O=C(Nc1ccc2nc3n(c(=O)c2c1)CCCC3)c1ccccc1[N+](=O)[O-]`, -0.424.
For `CCN(CC)CCn1c(NC(=O)c2ccc(Cl)cc2)nc2ccccc21` the value was 4.18 (active); for `Cc1ccc(CNC(=S)Nc2ccc(C)c([N+](=O)[O-])c2)cc1`, 0.255.
`CC(C)CCNC(=O)Cn1c(=O)oc2cc(S(=O)(=O)N3CCc4ccccc43)ccc21` displayed a z-score of -0.186.
Next, `Cc1ccc(S(=O)(=O)Nc2cc(C(F)(F)F)ccc2N2CCOCC2)cc1`: 0.266; `Cc1c(NC(=O)CSc2nccn2C)c(=O)n(-c2ccccc2)n1C`: -0.0895.
`Cc1ccc(Nc2ccc(S(=O)(=O)N3CCOCC3)cc2[N+](=O)[O-])c(C)c1` yielded a z-score of 1.29.
Next, `O=C(C[n+]1cc(-c2ccccc2)n2c1CCC2)N1c2ccccc2Sc2ccccc21`: -0.288; `COc1ccc(/C=N/NC(=O)c2ccccc2O)cc1CSc1ccccn1`: 0.779.
In turn, `c1ccc(C(c2ccccc2)N2CCN(c3nc4ccccc4n4cnnc34)CC2)cc1` displayed a z-score of -0.222.
Next, `O=C(NNc1nc2ccccc2s1)c1ccc(F)cc1`: 0.186; `O=c1[nH]c2cccnc2n1Cc1ccccc1`: -0.166.
Take `COc1ccc(C2C(C(N)=O)=C(C)Nc3nc(-c4cccc(Cl)c4)nn32)cc1OC` (stereo not given): the z-score was 4.01 (active).
For `O=C1CC(N2CCC(O)(c3ccc(Cl)cc3)CC2)C(=O)N1` (stereo not given) the value was 0.198; for `COC(=O)c1cc2oc(C)cc2n1CC(=O)Nc1cc(C)cc(C)c1`, -0.162.
For `CCCC(=O)N=C1SC2CS(=O)(=O)CC2N1c1ccc(-c2nc3ccc(C)cc3s2)cc1` (stereo not given) the value was -0.238; for `O=C(NCCCc1ccccc1)Nc1cccc(Cl)c1`, 2.01.
As to `CCN=c1scc(C)n1/N=C/c1ccc(O)c(O)c1O`, the z-score was found to be -0.528.
`O=C(CCCCl)NC(=S)Nc1cc(C(F)(F)F)ccc1N1CCOCC1` came in with a z-score of 0.012.
Take `CN(C)S(=O)(=O)c1cccc(C(=O)Nc2cc(Cl)cc(Cl)c2)c1`: the z-score was -0.468.
Consider `CCN(CC)CCNC(=O)CS(=O)Cc1nc(-c2ccc(Cl)cc2)oc1C` (stereo not given), for which the z-score was 2.41.
In the case of `CN1CCN(CC(=O)N2c3ccccc3C(C)(c3ccccc3)CC2(C)C)CC1` (stereo not given), the z-score was 3.59 (active).
Next, `COc1cc(/C(C)=N/NC(=S)NC(C)C)cc(OC)c1OC`: -0.0595.
As to `O=C(Cc1cccs1)Nc1nc2c(ccc3ccccc32)s1`, the z-score is 0.34.
Compound `COc1cc(NC(=O)c2ccco2)c(OC)cc1NC(=O)CSc1nnc(-c2cccs2)n1C` came in with a z-score of -1.07.
In turn, `CC(=O)Nc1nc2ccc(C(=O)NC3CCCCC3)cc2s1` had a z-score of -0.32.
`Cc1cc(C)nc(/N=C(\N)Nc2cccc([N+](=O)[O-])c2)n1` had a z-score of -1.04.
Next, `CCCCCCC(=O)N/N=C1\CCCc2ccccc21`: -0.118.
`CCOC(=O)CSc1cc(CS(=O)(=O)c2ccccc2)nc(-c2ccccc2)n1` showed a z-score of -0.223.
As to `Cc1ccc(OCC(=O)N2N=C(C(F)(F)F)CC2(O)C(C)(C)C)cc1C` (stereo not given), the z-score is 3.56 (active).
In the case of `Cc1ccc(/C=N/n2c(-c3cccs3)n[nH]c2=S)cc1`, the z-score was 10 (active).
In the case of `COc1ccc(C2CC(c3ccc(Br)cc3)Nc3nc(N)nn32)cc1` (stereo not given), the z-score is 1.67.
Compound `CCOC(=O)c1ccc(Nc2ncnc3ccc(C)cc23)cc1` returned a z-score of -0.372.
Next, `CC(C)CC(=O)NS(=O)(=O)c1ccc(N)cc1`: 0.0965; `Cc1cccc(NC(=S)NNC(=O)c2ccco2)c1`: 0.0496.
As for `COC(=O)c1ccc(NS(=O)(=O)c2ccc(SC)cc2)cc1`, the z-score is 5.24 (active).
For `O=C(NO)c1ccc(OC(F)F)cc1`, the z-score is 0.319.
For `CCN(CC)CCCn1c(=S)[nH]c2cc(C(=O)OC)ccc2c1=O` the value was 0.199.

The record behind these values is PubChem BioAssay AID488969 (Vanderbilt High Throughput Screening Facility, 2010).
